“And” between values parts separate entries of the source, which are not always exact repeats. Equal values may be shown once. Inconclusive results are not listed. The source made the active and inactive calls. Unless noted, how the calls were made is not given here. Non-standard residues stand in square brackets, D forms with d. Residues, ends and D or L forms follow the SMILES beside them. *: point of attachment. Sta = CC(C)C[C@H](N)[C@@H](O)CC(=O)O; Isovaleryl = CC(C)CC(=O)*
Key:
[1] = qHTS profiling of the MIPE4 collection as inhibitors of Plasmodium falciparum (3D7) proliferation (AID 743344);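 further: scaled between DMSO vehicle wells and 0.29 µM artemisinin as full inhibition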; details: P. falciparum 3D7 in erythrocytes, SYBR Green DNA fluorescence, 72 h; at 28.5 µM unless noted
How it was run: (§1)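 Parasite DNA was quantified by SYBR Green I fluorescence (ex 485, em 535 nm) after overnight lysis in saponin/Triton buffer at room temperature. Cultures at 0.3% parasitemia and 2.5% hematocrit were first exposed to compound for 72 h at 37 C; signals were normalised to artemisinin (0.29 uM) and vehicle wells.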

[2] = qHTS profiling of the MIPE4 collection as inhibitors of Plasmodium falciparum (DD2) proliferation (AID 743345); details: P. falciparum Dd2 in erythrocytes, SYBR Green DNA, 72 h; at 28.5 µM unless noted
How it was run: as §1

[3] = qHTS profiling of the MIPE4 collection as inhibitors of Plasmodium falciparum (DD2) proliferation (Rep 2) (AID 743346); details: P. falciparum Dd2 in erythrocytes, SYBR Green DNA, 72 h; at 28.5 µM unless noted
How it was run: as §1

[4] = qHTS profiling of the MIPE4 collection as inhibitors of Plasmodium falciparum (HB3) proliferation (AID 743347);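 further: plate controls were DMSO vehicle wells for no effect and artemisinin wells for full effect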; details: P. falciparum HB3 in erythrocytes, SYBR Green DNA, 72 h; at 28.5 µM unless noted
How it was run: as §1

[5] = High-throughput drug toxicity screening in the BPDCN cell line Gen2.2 (AID 1224824); details: Gen2.2 BPDCN cells; at 45.8 µM (top of the series) unless noted;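 further: cells exposed to compounds for 48 h before reading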
How it was run: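 Seed 500 exponentially growing Gen2.2 cells/well; add compounds by pin tool; incubate 48 h, 37 °C, 5% CO2; add CellTiter-Glo, 15 min RT; read luminescence. % activity vs DMSO (100%) and bortezomib (0%).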

[6] = qHTS Assay for Identifying Gametocytocidal Compounds (AID 743244; active means well fitted curve in the direction sought with a large enough effect; further: potency means the concentration at half of the fitted maximal effect;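 on max response: on the % scale 0 is the no-effect control and ±100 the full control effect; actives lower the fluorescent signal which means gametocytes are killed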); details: P. falciparum 3D7 stage III-V gametocytes, alamarBlue, 72 h; max response: stronger effect = lower value
How it was run: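 Late gametocytes (III–V), P. falciparum 3D7; 72 h drug, then 24 h alamarBlue; resazurin reduction read by fluorescence.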

SMILES | parasite growth, % of DMSO control [1] | parasite growth remaining, % of DMSO control (lower = more inhibition) [2] | parasite growth, % of control (lower = inhibition) [3] [%] | growth, % of control [4] | cell viability, % of control (lower = more cytotoxic) [5] | max response [6] | Potency [6]
CN(C)C(=O)[C@H](O)[C@H](Cc1ccccc1)NC(=O)c1cc2cc(Cl)ccc2[nH]1 | 6.18% | 54.1% | 13.9 | 2.28% | 238% |  | 
C[Se]CCC(N)C(=O)O (stereo not drawn) | 99.6% [at 57.5 µM] | 105% [at 57.5 µM] |  | 86.5% [at 57.5 µM] | 170% [at 92.2 µM] | -7.98% (inactive) | 
Nc1ncn([C@H]2C[C@H](O)[C@@H](CO)O2)c(=O)n1 | 98% | 99.3% |  | 81.1% | 125% | -3.47% (inactive) | 
CCOc1cc(CC(=O)N[C@@H](CC(C)C)c2ccccc2N2CCCCC2)ccc1C(=O)O | 83.8% | 123% |  | 75.6% | 23.9% | 1.56% (inactive) | 
CC(C)Oc1ccc2c(=O)c(-c3ccccc3)coc2c1 |  | 89.9% |  | 54.5% | 181% | -8.04% (inactive) and -1.57% (inactive) | 
CC(C)c1nc(CN(C)C(=O)N[C@H](C(=O)N[C@@H](Cc2ccccc2)C[C@H](O)[C@H](Cc2ccccc2)NC(=O)OCc2cncs2)C(C)C)cs1 | 20.4% | 66.3% |  | 15.5% | 28.1% | -4.83% (inactive) | 
Cc1nccn1CC1CCc2c(c3ccccc3n2C)C1=O (stereo not drawn) |  | 80.4% | 40.2 | 54.5% | 105% | -12.7% (inactive) and -3.64% (inactive) | 
CC(C)CC(=O)N[C@H](C(=O)N[C@H](C(=O)N[C@@H](CC(C)C)[C@@H](O)CC(=O)N[C@@H](C)C(=O)N[C@@H](CC(C)C)[C@@H](O)CC(=O)O)C(C)C)C(C)C (Isovaleryl-VV[Sta]A[Sta]-OH) | 59.4% | 99.1% | 58.8 | 64.1% | 72.5% |  | 
N=C(N=C(N)N)N1CCOCC1 | 106% | 96.2% | 93.1 | 101% | 139% | 0.738% (inactive) | 
CN(C)C(=O)COC(=O)Cc1ccc(OC(=O)c2ccc(N=C(N)N)cc2)cc1 | 75% | 93% | 43 | 101% | 129% | 10.2% (inactive) | 
Clc1ccc2c(N3CCN(CCCN4CCN(c5ccnc6cc(Cl)ccc56)CC4)CC3)ccnc2c1 | 18.8% [at 9.64 µM] | 9.96% [at 9.64 µM] |  | 14.1% [at 9.64 µM] | 88.7% [at 23.2 µM] |  | 
C[C@H](Cn1cnc2c(N)ncnc21)OCP(=O)(O)O |  | 112% |  | 612% | 168% |  | 
Cc1ccc(C(=O)c2cc(O)c(O)c([N+](=O)[O-])c2)cc1 |  | 93.6% | 82.4 | 92.8% | 52.4% | 2.67% (inactive) | 
COc1cc(C(C)=O)ccc1OCCCN1CCC(c2noc3cc(F)ccc23)CC1 |  | 54.6% | 40.6 | 54.6% | 69.7% | 6.32% (inactive) | 
COC(=O)C1=C(C)NC(C)=C(C(=O)OCCCN2CCC(c3ccccc3)(c3ccccc3)CC2)C1c1cccc([N+](=O)[O-])c1 (stereo not drawn) |  | 107% | 86.6 | 102% | 109% |  | 10 µM (active)
CC[C@]1(O)C[C@H]2CN(CCc3c([nH]c4ccccc34)[C@@](C(=O)OC)(c3cc4c(cc3OC)N(C=O)[C@H]3[C@@](O)(C(=O)OC)[C@H](OC(C)=O)[C@]5(CC)C=CCN6CC[C@]43[C@@H]65)C2)C1 | 19.3% | 18% |  | 5.89% | 10.7% | 24.7% (inactive) | 

From PubChem BioAssay (NCATS)
